Test results published in PubChem BioAssay (NCI).
Compounds without any hit were thinned out: in the full panel of roughly 83,000, 20% have a hit.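 Method: cells in 96-well plates; compound added at one concentration; 48 h incubation; percent growth measured; values under 10 scored active.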 Values without a mark were called inactive. Activity calls are given as the source filed them.

Key:
Assay in all cases: NCI-60 one-dose screen, 48 h (100 = growth as untreated, 0 = no growth, -100 = all killed)
Details in all cases: 10 µM unless noted
NCI-H23 lung = tested on: NCI-H23 lung
NCI-H226 lung = tested on: NCI-H226 lung
NCI-H322M lung = tested on: NCI-H322M lung
HOP-62 NSCLC = tested on: HOP-62 NSCLC
NCI-H460 lung = tested on: NCI-H460 lung
HOP-92 NSCLC = tested on: HOP-92 NSCLC
A549/ATCC NSCLC = tested on: A549/ATCC NSCLC
786-0 renal = tested on: 786-0 renal
COLO 205 colon = tested on: COLO 205 colon

SMILES | growth (NCI-H23 lung) | growth (NCI-H226 lung) | growth (NCI-H322M lung) | growth (HOP-62 NSCLC) | growth (NCI-H460 lung) | growth (HOP-92 NSCLC) | growth (A549/ATCC NSCLC) | growth (786-0 renal) | growth (COLO 205 colon)
CCCCCc1c(C)[nH]c(/C=C2\N=C(c3ccc[nH]3)C=C2OCc2ccccc2)c1C | -67.3% [100 µM] (active) | -42.5% [100 µM] (active) | -94.6% [100 µM] (active) | -91.9% [100 µM] (active) | -40.4% [100 µM] (active) | -77.6% [100 µM] (active) | -70% [100 µM] (active) | -75.7% [100 µM] (active) | -84% [100 µM] (active)
NS(=O)(=O)c1ccc(-n2nc(-c3ccc(Br)cc3)ccc2=O)cc1 | 61.3% [100 µM] | 79.5% [100 µM] | 87.7% [100 µM] | 20% [100 µM] | 67.2% [100 µM] | -30.5% [100 µM] (active) | 58% [100 µM] | 46.7% [100 µM] | 80.2% [100 µM]
COc1cc(-c2n[nH]nc2-c2ccccn2)cc(OC)c1OC | 98.2% | 90.3% | 95.8% | 97.5% | 104% | 86.3% | 65.6% | 96.4% | 119%
COc1ccc2ncccc2c1Cc1c(OC)ccc2ncccc12 | 80.1% | 80% | 96.6% | 65% | 82.4% | 58.1% | 64.5% | 89.1% | 79.9%
N#Cc1ccccc1C#Cc1ccccc1C#Cc1ccc(OCCCCCCOc2ccc(C#Cc3ccccc3C#Cc3ccccc3C#N)cc2)cc1 | 99.4% | 102% | 105% | 103% | 116% | 91.6% | 94% | 98.4% | 119%
COc1cnc2c(c1)C(=O)c1c-2n(CCCNC2=NCCS2)c(=O)c2cc(F)ccc12 | 6.62% (active) | 3.93% (active) | 46.6% | 11.2% | -43.8% (active) | 50.9% | 9.29% (active) | -90.5% (active) | 22.1%
O=C(CNC(=O)c1cccc2ccccc12)Nc1ccccc1Cc1ccccc1 | 52.1% [5 µM] | 72.3% [5 µM] | 78.4% [5 µM] | 36.4% [5 µM] | 17.9% [5 µM] | 53.5% [5 µM] | 27% [5 µM] | 45.3% [5 µM] | 29.4% [5 µM]
O=C(Nc1ccccc1)c1cc(-n2cnc([N+](=O)[O-])c2)cc(-n2cnc([N+](=O)[O-])c2)n1 | 98.6% | 86.2% | 92% | 102% | 119% | 49.7% | 87% | 102% | 97.4%
COc1cc(Cl)cc(-c2nn(-c3cccc(NC(=O)c4cc(C(F)(F)F)cc(C(F)(F)F)c4)c3)cc2-c2ccncc2)c1 | 72.1% | 76% | 80.3% | 103% | 40.9% | 46.8% | 43.5% | 80.2% | 88.7%
COc1ccc(C2=NN(C(C)=O)C(c3cccc(Nc4ccnc5cc(Cl)ccc45)c3)C2)cc1 (stereo unspecified) | 60.7% | 74.5% | 63.9% | 38% | 64.9% | 32.7% | 45.5% | 58.6% | 19.1%
Cc1ccc2nc(SCC(=O)Nc3ccc(-c4nc5ccccc5s4)c(Cl)c3)[nH]c2c1 | 109% | 98.7% | 101% | 114% | 116% | 98% | 98.3% | 98.1% | 107%
N#Cc1c(-c2ccccc2)cc(-c2ccccc2)n(CCCC(=O)O)c1=O | 91.3% | 101% | 95.3% | 85.1% | 103% | 119% | 92% | 99.6% | 109%
COC(=O)[C@H](CCCCNC(=O)OCc1ccccc1)NC(=O)[C@@H](NC(=O)Nc1cc(C(F)(F)F)cc(C(F)(F)F)c1)C(C)C | -45.6% [100 µM] (active) | 39% [100 µM] | 19.9% [100 µM] | -84.2% [100 µM] (active) | -23.1% [100 µM] (active) | -69.5% [100 µM] (active) | 45.1% [100 µM] | -91.7% [100 µM] (active) | -12.8% [100 µM] (active)
O=C1CSC(c2ccccc2O)N1c1nnc(Cn2ccnc2)o1 (stereo unspecified) | 67.9% | 91.4% | 69.6% | 67.2% | 34.8% | 69.1% | 66.5% | 59.1% | 92.6%
